Bioassay records from PubChem.
TGFb inhibitor = inhibitors of TGF-b signaling. HepG2 CAGA-GFP TGF-b/SMAD3 reporter, GFP fluorescence, 18 h; TGF-beta stimulated, 500 pg/mL final. 410,000 tested, 1.2% active. Potency, µM (highest dose often 46.1 µM), without a hit: top-dose activity, negative = inhibition, actives largely listed as inhibitors; also: potency is read from the fitted curve at half-maximal effect; % is scaled to controls: 0 for no effect and ±100 for the full control effect; nearly all actives have a fitted effect of over 65% in size
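First, reporter cells (HEPG2 CAGA-GFP) rested 2 h at 37 degrees C. Next, compounds were pinned in and TGF-beta added to 500 pg/mL final. After 18 h, GFP was imaged per cell and summed per well.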
HepG2 viability = kills HepG2 cells in TGF-b inhibitor counter-screen; HepG2 CAGA-GFP viability, ATP luminescence, 18 h; Potency, µM (doses to about 46.1 µM), for inactives: top-dose activity change, negative = cytotoxicity, actives largely listed as cytotoxic; 410,000 tested, 0.76% active; AID 588856; also: potency is read from the fitted curve at half-maximal effect
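HepG2 CAGA-GFP cells (1000/well, DMEM with 1% FBS) received compound, then TGF-beta at 500 pg/mL final, and were incubated 18 hours at 37 degrees C. Viability was read by CellTiter-Glo luminescence. Media-only wells were set as complete cell-killing and DMSO as no toxicity.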
S2 tox = reduces viability in counter-screen for ATXN expression inhibitors; S2 cells (HEK-293 line with an ATXN2-luciferase reporter) viability, CellTiter-Fluor protease fluorescence, 24 h; Potency, µM (top dose mostly 56.7 µM), hits mostly cytotoxic; 400,000 tested, 0.49% active; AID 651635; also: potency is read from the fitted curve at half-maximal effect; nearly all actives have a fitted effect of over 40% in size
DT40 TDP1 CPT = growth inhibition of DT40 Tdp1-/-;hTDP1 cells with camptothecin (screen for TDP1 inhibitors); Potency, µM (series often up to 46.2 µM), for inactives: at the highest dose activity change, negative = growth inhibition, most hits filed as inhibitors; 420,000 tested, 12% active; chicken DT40 Tdp1-/-;hTDP1 cells + 20 nM CPT, ATP luminescence, 48 h; also: potency is read from the fitted curve at half-maximal effect; % is scaled to controls: 0 for no effect and ±100 for the full control effect; nearly all actives have a fitted effect of over 55% in size
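Chicken DT40 Tdp1-/- cells complemented with human TDP1, 400 cells/well, exposed to compounds plus 20 nM camptothecin for at least 48 h at 37 C; viability read as ATP content by CellTiter-Glo luminescence.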
ATXN2 expr inh = ATXN2 expression inhibition. HEK-293 ATXN2-luciferase reporter, luminescence, 24 h. Potency, µM (highest dose often 57 µM), for inactives: at the top dose activity change, negative = inhibition, actives largely listed as inhibitors. 360,000 tested, 0.72% active; also: potency is read from the fitted curve at half-maximal effect; % is scaled to controls: 0 for no effect and ±100 for the full control effect; nearly all actives have a fitted effect of over 55% in size
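ATXN2-luciferase reporter cells (luciferase flanked by upstream and downstream ATXN2 gene portions) were treated 24 h at 37 °C with compounds at up to 57 uM. SteadyGlo luminescence gave expression; GF-AFC fluorescence gave viability.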
DT40 TDP1 no CPT = qHTS for Inhibitors of human tyrosyl-DNA phosphodiesterase 1 (TDP1): qHTS in cells in absence of CPT; Potency, µM (highest dose often 46.2 µM), for the others: top-dose activity change, negative = growth inhibition, usual class: inhibitors; DT40 Tdp1-/- hTDP1 cells, no CPT, ATP luminescence, 48 h; 420,000 tested, 15% active; also: potency is read from the fitted curve at half-maximal effect; % is scaled to controls: 0 for no effect and ±100 for the full control effect; nearly all actives have a fitted effect of over 55% in size
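Compound effects on proliferation are scored in DT40 Tdp1-/-;hTDP1 cells in the absence of CPT. ATP levels (CellTiter-Glo luminescence) are recorded after a ≥48 hr, 37 °C incubation.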
EBOV entry S4 rt = Ebola virus entry blockers, screen 4 ratio channel; Ebola pseudovirus entry assay, ratio channel; AC50, µM; 170 tested, 79% active; shares compounds with ATXN2 expr inh; calls by dose curve
EBOV entry S4 bl = Ebola virus entry blockers, screen 4 blue channel; shares compounds with ATXN2 expr inh; Ebola virus entry assay, blue channel fluorescence ratio; Channel: blue; calls only; 170 tested, under 10 active; call rule not given here
EBOV S4 green = blocks Ebola virus entry, screen 4 green channel readout | shares compounds with ATXN2 expr inh | Ebola virus entry reporter assay, green fluorescence channel; Channel: green | calls only | 170 tested, under 10 active | AID 1117316; call rule not given here
* hit, by the source's call; i = inactive; ? = inconclusive; . = not tested or not shown. These entries were drawn from the full list. Unless noted, calls follow the shape of the dose curve; as a rule, active = well fitted curve in the direction sought with a large enough effect; inconclusive = small, poorly fitted or top-dose-only effect, or another doubt; inactive = no such curve, though single readings can be large; an effect the other way counts as inactive or inconclusive.

SMILES | TGFb inhibitor | HepG2 viability | S2 tox | DT40 TDP1 CPT | ATXN2 expr inh | DT40 TDP1 no CPT | EBOV entry S4 rt | EBOV entry S4 bl | EBOV S4 green
CN(C)S(=O)(=O)c1ccc(C(=O)NNc2nc(-c3ccccc3)c3cc(Br)ccc3n2)cc1 | 6% | -26% | i | ? | -15% | ? | . | . | .
CCOC(=O)c1ncn2c1CN(C)C(=O)c1c(I)cccc1-2 | . | . | ? | -5% | 8% | -9% | . | . | .
COc1ccc(Cl)cc1C(=O)Nc1ccc([N+](=O)[O-])cc1Cl | 7% | 3% | . | ? | . | -11% | . | . | .
CC12CCC3C(CCC4CC(=O)C(C(O)C(F)(F)F)CC43C)C1CCC2O (configuration not stated) | ? | -10% | i | ? | -14% | ? | . | . | .
COc1cc(C(=O)OC2C[C@H]3CC[C@@H](C2)N3)ccc1O (some centres not stated) | 16% | 8% | i | -5% | . | -21% | . | . | .
